Assay outcomes deposited in PubChem by National Center for Advancing Translational Sciences (NCATS).
Compounds with a hit are over-represented: about 3.6% of the library has one in this group of screens.
HepG2 tox – HepG2 cytotoxicity, counter-screen for TGF-b inhibitors; HepG2 CAGA-GFP viability, ATP luminescence, 18 h; actives 0.76% (n = 410,000); AID 588856; Potency, µM (doses to about 46.1 µM), without a hit: at the top dose activity change, negative = cytotoxicity, actives largely listed as cytotoxic
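CellTiter-Glo luminescence gave cytotoxicity after 18 hours at 37 degrees C. The cells were HepG2 CAGA-GFP in 1% FBS DMEM, stimulated with 500 pg/mL TGF-beta after compound addition. %Activity was normalised to no-cell wells (complete cell-killing) and DMSO (no toxicity), and curves were fitted and classified.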
Nrf2 activator – Nrf2 pathway activation; AREc32 ARE-luciferase reporter (MCF7-derived line), luminescence, 24 h; Potency, µM (highest dose often 46.1 µM), for the others: top-dose activation, actives largely listed as activators; actives 0.31% (n = 410,000); AID 624171; further: % of control where 0% means no effect; nearly all actives have a fitted effect of over 65% in size
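AREc32 cells carrying an ARE-driven firefly luciferase reporter were seeded at 1000 cells/well in OPTI-MEM with 5% FBS, then exposed to compound for 24 hr at 37 deg C. Luminescence was read with Steady-Glo after 30 min at RT.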
Nrf2 block – blocks Nrf2 signaling. A549 ARE-Fluc reporter, luciferase luminescence, 18-24 h. Potency, µM (highest dose often 46 µM), for the others: at the top dose activity change, negative = inhibition, most hits filed as inhibitors. actives 2.1% (n = 360,000); further: on the % scale 0 is the no-effect control and ±100 the full control effect; nearly all actives have a fitted effect of over 60% in size
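Concentration-response testing used A549 ARE_Fluc cells at 5000 cells/well. Following an 18-24 h compound incubation, viability was read by fluorescence (Ex 405/Em 525) and luciferase output by luminescence.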
A549 viability – counter-screen for Nrf2 inhibitors: cytotoxicity in A549 cells; Potency, µM (doses to about 46 µM), inactives show at the highest dose activity change, negative = cytotoxicity, most hits filed as inhibitors; actives 0.16% (n = 390,000); AID 504648; A549 ARE-Fluc cells, CellTiter-Fluor viability, 18-24 h; further: on the % scale 0 is the no-effect control and ±100 the full control effect
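A549 ARE_Fluc cells in 5% FBS OPTI-MEM were exposed to compounds in concentration-response for 18-24 h at 37 deg C. Viability was read by CellTiter-Fluor fluorescence (Ex 405/Em 525) after 30 min, before the luciferase read.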
TGFb inhibitor – TGF-b pathway inhibition; Potency, µM (highest dose often 46.1 µM), for inactives: at the top dose activity, negative = inhibition, hits mostly inhibitors; actives 1.2% (n = 410,000); AID 588855; HepG2 CAGA-GFP TGF-b/SMAD3 reporter, GFP fluorescence, 18 h; TGF-beta stimulated, 500 pg/mL final; further: on the % scale 0 is the no-effect control and ±100 the full control effect; nearly all actives have a fitted effect of over 65% in size
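Cell-based qHTS in HEPG2 carrying a CAGA-GFP Smad reporter; compounds added before 500 pg/mL final TGF-beta, 18 h incubation at 37 degrees C, GFP fluorescence quantified per cell by imaging cytometry.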
* marks the source's active call; other numbers are inactive results. The call rests on the fitted dose curve; in most records, active means well fitted curve in the direction sought with a large enough effect; inconclusive means small, poorly fitted or top-dose-only effect, or another doubt; inactive means no such curve, though single readings can be large; an effect the other way counts as inactive or inconclusive. Potency means the concentration at half of the fitted maximal effect.

For CC(C)=CCC/C(C)=C/CNC(=O)CC1C[C@H](C(=O)N2CCOCC2)[C@@]2(C)c3[nH]c4ccccc4c3CCN2C1=O (some centres not stated) the results were HepG2 tox -18.7%, Nrf2 activator 0.3%, Nrf2 block inconclusive, A549 viability -13.1% and TGFb inhibitor inconclusive.
For CC(/C=N/NC(=O)c1n[nH]c2c1CCC2)=C\c1ccccc1 the results were HepG2 tox -22.8%, Nrf2 activator 2.3%, Nrf2 block 28.2%, A549 viability inconclusive and TGFb inhibitor inconclusive.
CCCc1nc2ccccc2c(=O)n1NC(=O)c1c(O)c2ccccc2n(C)c1=O was read as HepG2 tox 4.8%, Nrf2 activator -0.2%, Nrf2 block 18.4µM*, A549 viability -22.4% and TGFb inhibitor 15.9%.
For Cc1cc(/C=N/n2cnnc2)c(C)n1-c1ccc(OCc2ccc(Cl)cc2)cc1 the results were HepG2 tox -24.2%, Nrf2 activator 6.2%, Nrf2 block 9.2µM*, A549 viability -9.6% and TGFb inhibitor inconclusive.
Screening O=C(Nc1nc(-c2cccnc2)cs1)c1cccc([N+](=O)[O-])c1 returned HepG2 tox -20.0%, Nrf2 activator 2.6%, Nrf2 block inconclusive, A549 viability 1.8% and TGFb inhibitor 1.7%.
`O=C(CN1CCN(c2ncc(C(F)(F)F)cc2Cl)CC1)NCCNc1ncc(C(F)(F)F)cc1Cl` gave HepG2 tox 8.0%, Nrf2 activator 0.2%, Nrf2 block 14.6µM*, A549 viability inconclusive and TGFb inhibitor 4.6%.
`Cc1ccc(S(=O)(=O)N2C[C@@H]3[C@H]4CC[C@H](C4)[C@@H]3[C@@H](C)[C@@H]2c2cn(Cc3ccccc3)c3ncccc23)cc1` gave HepG2 tox -17.5%, Nrf2 activator 3.4%, Nrf2 block 20.6µM*, A549 viability -0.1% and TGFb inhibitor -25.2%.
Cc1ccc(Nc2nc(N)c3ccccc3n2)cc1Cl was read as HepG2 tox -77.9%, Nrf2 activator -0.1%, Nrf2 block inconclusive, A549 viability inconclusive and TGFb inhibitor inconclusive.
`Nc1nc(N)c2c(Oc3ccc(F)cc3)cccc2n1` gave HepG2 tox -50.0% and TGFb inhibitor 12.6µM*.
`O=C(CSCc1cccc(Cl)c1)N/N=C/c1ccc(OCC(=O)N2CCCCC2)cc1` gave HepG2 tox -27.5%, Nrf2 activator 2.7%, Nrf2 block 18.4µM*, A549 viability -2.4% and TGFb inhibitor inconclusive.
Screening Nc1nc(Nc2ccc(Cl)cc2)nc2ccccc12 returned HepG2 tox -48.3%, Nrf2 activator -0.2%, Nrf2 block inconclusive, A549 viability 5.1% and TGFb inhibitor 17.8µM*.
Screening Cc1ccccc1CN1CCCC(C(=O)Nc2ccccc2Oc2cccnc2)C1 (configuration not stated) returned HepG2 tox -31.5%, Nrf2 activator -0.8%, Nrf2 block -16.5%, A549 viability -2.6% and TGFb inhibitor -14.4%.
For CN(Cc1cccnc1)Cc1cn(Cc2ccccc2)nc1-c1ccc2c(c1)OCO2 the results were HepG2 tox -26.1%, Nrf2 activator 0.3%, Nrf2 block -20.0%, A549 viability -1.0% and TGFb inhibitor -8.8%.
CC(C)(C)c1ccc(OCC(O)CSc2ncn[nH]2)cc1 (configuration not stated) was read as HepG2 tox -26.4%, Nrf2 activator -1.0%, Nrf2 block 14.6µM*, A549 viability 0.0% and TGFb inhibitor -6.1%.
COCCNc1c2c(nc3c(-c4ccccc4)c(C)nn13)CCCC2 was read as HepG2 tox -38.8%, Nrf2 activator -0.5%, A549 viability -10.5% and TGFb inhibitor inconclusive.
For COc1cc2c(NC3CCN(C)CC3)nc(N3CCCN(C)CC3)nc2cc1OCCCCN(C)C the results were HepG2 tox -12.2% and TGFb inhibitor inconclusive.
CN(C)c1nc(SCCOC(=O)c2ccccc2)nc(N(C)C)n1 was read as HepG2 tox 4.1%, Nrf2 activator -0.2%, Nrf2 block 2.2%, A549 viability 0.7% and TGFb inhibitor -20.0%.
